Screens deposited in PubChem BioAssay by National Center for Advancing Translational Sciences (NCATS).
KDM5B inh: inhibitors of human KDM5B histone demethylase; Q9UGL1; KDM5B demethylase, FDH-coupled NADH fluorescence (FDH is formaldehyde dehydrogenase); Potency, µM (series often up to 57.7 µM), hits mostly inhibitors; 220,000 tested, 2.6% active; active = well fitted inhibition curve with a large enough effect; note: 0% is about no effect; nearly all actives have a fitted effect of over 70% in size
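qHTS format, multiple compound concentrations. Buffer 50 mM HEPES pH 7.5/0.01% Tween-20; 200 nM KDM5BΔAP final; 10 min compound preincubation; substrate-mix levels 12.5 µM peptide, 25 µM α-KG, 0.25 mM NAD⁺; 30 min RT; ΔRFU.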
* = called active by the depositor; i = inactive. Many of the other results were omitted from the sample, so hits are more common in it than they were. Potency is the fitted concentration of half-maximal effect.

SMILES | KDM5B inh
C=C(Cl)COc1ccc(C(=O)NC)cc1 | i
COC[C@@H]1CCCN1Cc1cn(-c2ccccc2C)nc1-c1ccc(OC)c(F)c1 | i
Cc1nn2c(c1-c1ccccc1-c1ccccc1)N(C(=O)c1ccn(C)n1)CCC2 | i
O=C(N[C@H]1[C@H](O)[C@H](O)C[C@@H]1c1ccc(N2CCOCC2)nc1)c1nc2ccccc2s1 | i
COc1ccc(CN(C)CC(=O)N2c3ccccc3NC(=O)CC2C)cc1F (centres undefined) | i
COc1cc(Nc2nc3ccccc3nc2C(=O)OC(C)C)cc(OC)c1 | i
CCOC(=O)c1ccc(NC(=O)C2CC(=O)Nc3cc(F)ccc32)cc1 (centres undefined) | i
Cc1ccc(-c2ccc(C=O)cc2)cc1Cl | 50µM*
CCn1c(Cn2nnc(-c3ccccc3C)n2)nc2cc(S(=O)(=O)N3CCOCC3)ccc21 | i
CCOc1ccccc1CNC(=O)c1cccc(NC(=O)c2nnc(C)s2)c1 | i
Cc1ccc(NC(=O)CCn2ccn3nc4c(c3c2=O)CCCC4)c(F)c1 | i
CCCCn1cnc2c1c(=O)n(CC(=O)Nc1ccc(F)c(Cl)c1)c(=O)n2CC(C)C | i
COc1ccc(CN2CCCC3(CC(Cc4ccccc4)=NO3)C2)cc1 (centres undefined) | i
CCn1cc(-c2c(-c3ccccc3)ncn2C(CO)C(=O)O)cn1 (centres undefined) | i
CC(C)(C)c1ccc(NC(=O)O[C@@H]2CO[C@H]3[C@@H]2OC[C@@H]3Nc2nccc(-c3ccc(-c4ccccc4)cc3)n2)cc1 | i
Cc1cc(-c2cnc(Nc3ccc(F)cc3)c3c2CCO3)ccn1 | 13µM*
Cn1cccc1CN1CCC2(CC1)CC(=O)Nc1ccccc1O2 | i
CN(C)C[C@@H]1CN(C)C[C@H]1NC(=O)c1cc(F)ccc1Cl | i
CCc1ccc(NC(=O)c2cc(CN3CCOCC3)on2)cc1 | i
CCNC(=O)COC(=O)c1c(C)c(CC)nc2ccccc12 | i
Cc1noc(C)c1-c1cc(-c2ccc([S+](C)(=O)[O-])cc2)cn2cncc12 | 32µM*
Cc1c(C(=O)Nc2ccc(NC(=O)CC(C)C)cc2)cnn1-c1ccccc1F | i
N#Cc1ccnc(N2CCN(C(=O)Nc3ccc(F)cc3)CC2)c1 | i
N#Cc1ccc(C=Nc2ccc(OC(F)(F)C(F)F)c(N=Cc3ccc(C#N)cc3)c2)cc1 | i
COCC(=O)N1CCCN(c2nc3ncccc3o2)CC1 | 28µM*
SMILES | KDM5B inh
COc1nccnc1NC1CCN(C(=O)Cc2ccccc2F)CC1 | 35µM*
N#Cc1ccc(NS(N)(=O)=O)cc1 | i
CN1CCC(NC(=O)C2(C)CCc3cnc(Nc4ccccc4)nc32)CC1 (centres undefined) | i
CCOC(=O)c1sc(CC(=O)Nc2ccc(C)cc2C)nc1C | i
CC1(C)CCCC(C)(C#CCN2CCN(C(c3ccccc3)c3ccccc3)CC2)O1 (centres undefined) | i
Cc1cc(Cl)ccc1OCc1nnc(SCc2ccc(Cl)c(Cl)c2)n1C | i
Cc1csc(NC(=O)COc2cccc3ccccc23)n1 | i
CN(C)C(=O)c1cc2c(s1)CCC(C(=O)N1CCN(c3cccc(Cl)c3)CC1)C2 (centres undefined) | i
O=C(O)c1ccc2oc(=O)n(Cc3ccccc3)c2c1 | i
CCN1CC(CN(C)Cc2nc(-c3ccc(C(F)(F)F)cc3)no2)CC1=O (centres undefined) | i
COC(=O)[C@@H]1Cc2c([nH]c3ccccc23)[C@H]2C[C@@H](NCc3ccccc3)C[C@@H](c3ccccc3F)N21 | 4.5µM*
C=CCC1(CC=C)CCCN1 | i
Cc1nn(C(=O)CCCC(=O)N2CCC(Cc3nncn3C)CC2)c2ccccc12 | i
COc1ccc(CCn2c(SCCC(C)C)nc3c2c(=O)n(C)c(=O)n3C)cc1 | i
Cn1nccc1C(=O)N1CCCC(c2nnnn2C)C1 (centres undefined) | i
COc1ccc(C(=O)N2CCCN(c3nc4ncccc4o3)CC2)cc1 | i
Cc1cc(C(=O)NCC(F)(F)F)c2c(C3CCCNC3)noc2n1 (centres undefined) | i
O=C(NCc1ccc(F)cc1)N1CC(Oc2ccc(-c3noc(-c4ccccc4)n3)cc2)C1 | i
COc1cc(OC)c(-c2c(-c3ccccc3)ncn2CCF)cc1OC | 25µM*
COc1ccc(CC2CCN(C(=O)c3c(C)noc3-c3ccc4c(c3)OCO4)CC2)cc1 | 20µM*
O=C(c1cccc(F)c1)N1CCC(c2nc(C3CCOCC3)no2)C1 (centres undefined) | i
O=S(=O)(c1ccc2c(c1)OCCO2)c1nc(-c2ccco2)oc1NC1CC1 | i
O=C(NS(=O)(=O)Cc1ccccc1)c1cccc(F)c1 | i
COc1ccc(-c2cc(C(F)(F)F)nc(SCCC(=O)N3CCCC3)n2)cc1 | i
COc1ccc(CNC(=O)c2cccn2-c2nnc(N3CCCCC3)s2)c(OC)c1 | i
SMILES | KDM5B inh
O=C(CSc1ccc2nnc(CCNC(=O)c3ccccc3)n2n1)Nc1ccccc1 | i
Cc1cccc(-c2noc(CCC(=O)N3CCc4c(nc(C)[nH]c4=O)C3)n2)c1 | i
CC(C)c1ccc(-c2nonc2NC(=O)c2cc(=O)c3cc(Cl)ccc3o2)cc1 | i
CC(=O)N=c1c(C#N)cc2c(=O)n3cccc(C)c3nc2n1CCCOC(C)C | i
Cn1ncc(N2CCC(NC(=O)Cc3ccc(F)cc3)CC2)cc1=O | i
COCCCNC(=O)N[C@@H]1CN(c2ncccn2)C[C@H]1CN(C)C | 32µM*
COc1ccc(CNC(=O)CCc2cccnc2)cc1OC | i
O=C(c1ccc2cc[nH]c2c1)N1CCCC(c2nn[nH]n2)C1 (centres undefined) | 22µM*
Cn1nnnc1C1CCCN(C(=O)c2ccc3cc[nH]c3c2)C1 (centres undefined) | 20µM*
COc1cccc(-c2ccccc2NC(=O)C2CCN(CC(=O)O)CC2)c1 | i
NS(=O)(=O)c1ccc(CCNCC(O)COCc2ccc(Cl)cc2)cc1 (centres undefined) | i
Cc1[nH]n(-c2ccc(F)cc2)c(=O)c1CCC(=O)Nc1ccc(C#N)cc1 | i
Cc1cc(C(=O)NC2CCNCC2)c2c(C3CCNC3)noc2n1 (centres undefined) | i
c1csc(CNCCCn2ccnc2)c1 | i
COCCNC(=O)C1(C)CN(Cc2ccccc2)Cc2ccc(Nc3ccccc3)nc21 (centres undefined) | 32µM*
Cc1c(C(=O)C(=O)N(C)Cc2ccccc2)c2ccccc2n1C | i
O=C(NCCCc1ccccc1)c1ccc(CN2C(=O)NC3(CCOCC3)C2=O)cc1 | i
CCOC(=O)N1CCN(C(=O)c2ccc(N3CCCCS3(=O)=O)cc2Cl)CC1 | i
O=C(NCCNc1ncccn1)Nc1ccc2c(c1)Cc1ccccc1-2 | i
CCC1Oc2ccc(NC(=O)c3ccccc3OC(C)=O)cc2CN(Cc2ccccc2F)C1=O (centres undefined) | 25µM*
Cc1ccc(NC(=O)COc2cccc(F)c2)cc1OCc1cc(=O)n2c(ncn2C(C)C)n1 | i
CCCCCCCCC(=O)NCCC1=CCCCC1 | i
CCC(=O)N1CCc2c(sc3ncnc(NCCc4ccccc4)c23)C1 | i
CNc1cc(C(=O)N[C@H](c2cccs2)C2CC(O)C2)ccn1 (some centres undefined) | 28µM*
COc1ccc(C(=O)NCCn2cccc2-c2nc(-c3ccccc3)no2)cc1F | i
